# Reference: PubChem BioAssay AID940 (Emory University Molecular Libraries Screening Center, 2007)
# The campaign covered roughly 260,000 compounds. About 2,200 (0.85%) were called active.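 Rule for the calls: active = compounds whose cAMP rise, as percent of the full-agonist control response, exceeds 60; inactive = the rest.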 Many of the other results were omitted from the sample, so actives are more common in it than they were.
# Biological target: Prostaglandin E2 receptor EP2 subtype (Homo sapiens) (UniProt P43116)
# Sequence (P43116 whole entry, looked up): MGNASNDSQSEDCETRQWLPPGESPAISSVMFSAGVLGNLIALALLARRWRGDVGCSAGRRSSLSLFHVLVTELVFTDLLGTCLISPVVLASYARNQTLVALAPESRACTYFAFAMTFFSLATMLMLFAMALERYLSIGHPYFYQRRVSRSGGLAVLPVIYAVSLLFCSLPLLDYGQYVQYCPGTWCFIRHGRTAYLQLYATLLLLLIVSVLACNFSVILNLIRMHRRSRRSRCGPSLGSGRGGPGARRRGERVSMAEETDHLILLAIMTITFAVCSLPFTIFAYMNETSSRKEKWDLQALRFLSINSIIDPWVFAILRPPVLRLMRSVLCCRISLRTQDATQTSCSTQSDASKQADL
# Experiment: EP2 receptor modulators, cAMP readout, primary screen, cell-based, HTRF cAMP, PGE2 stimulation (AID 940);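 note: rat C6 glioma line stably carrying human EP2 under a CMV promoter; the protocol text gives 20 µM as final concentration; 100% = response of wells given 1 µM PGE2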
# Settings: EP2-expressing cells, cAMP HTRF FRET, PGE2 co-stimulation; at 25 µM; hits give high values
row,SMILES,induction
1,CCN1CCCC1CN(Cc1ccccn1)Cc1cccn1-c1ccncc1 (centres undefined),7.11% (inactive)
2,CCCC(NC(=O)c1cnc(SC)nc1)c1cccs1 (centres undefined),-29.9% (inactive)
3,O=C(Nc1ccccc1N1CCN(c2ccccc2)CC1)c1cccc(F)c1,48.5% (inactive)
4,COc1cc2[nH]c(=O)c(C(=O)NCc3ccc4c(c3)OCO4)c(O)c2cc1OC,4.8% (inactive)
5,Cn1c(COc2cccc3ccccc23)nnc1SCC(=O)Nc1ccccc1Cl,5.15% (inactive)
6,CNCC(O)c1ccc(O)c(O)c1 (centres undefined),68.4% (active)
7,COc1ccc(CN(Cc2cn[nH]c2-c2ccc(O)cc2)CC2CCCO2)cc1 (centres undefined),18.7% (inactive)
8,COc1cc(NC(=O)CSc2ncnc3c2sc2nc4cc(C)ccc4cc23)cc(OC)c1,-7.45% (inactive)
9,CCCOc1ccc(C2C(C(=O)Nc3ccccc3OC)=C(C)Nc3ncnn32)cc1 (centres undefined),2.41% (inactive)
10,O=c1cc(N2CCCCC2)c(-c2ccccc2)nn1Cc1cccc(F)c1,90% (active)
11,O=C(N/N=C/c1ccc(OCc2ccccc2)cc1)c1ccc(O)cc1,-46.8% (inactive)
12,Cc1ccccc1C(=O)Nc1ccccc1Sc1ccccc1,73.8% (active)
13,COc1cc(/C=C/C(=O)N2c3ccccc3Sc3ccc(C(F)(F)F)cc32)cc(OC)c1OC,4.97% (inactive)
14,CCOC(=O)N1CCN(CC(=O)Nc2cc(C)nn2-c2nc3ccccc3s2)CC1,32.4% (inactive)
15,O=C1Cc2ccccc2Sc2ccc(Cl)cc21,61.4% (active)
16,Cc1nn(C(C)C)c(C)c1CN(C)CCOc1ccccc1,-30.9% (inactive)
17,O=C(/C=C/c1ccccc1)N/C(=C/c1ccccc1)C(=O)Nc1ccccc1O,-4.9% (inactive)
18,CCn1c(Cc2ccccc2)nnc1SCc1nc2ccccc2c(=O)[nH]1,2.09% (inactive)
19,CCOC(=O)c1c(-c2cccc(N)c2)cn2ccccc12,-32.9% (inactive)
20,CC(=O)c1ccc2c(c1)c1ccccc1n2CC(C)C,66.9% (active)
21,O=c1c2ccccc2c(-c2ccccc2)nn1-c1ccccn1,11.6% (inactive)
22,Cc1cccc2cc(CN(Cc3cccs3)Cc3nnnn3C3CCCCC3)c(=O)[nH]c12,70.9% (active)
23,Cc1nc2ccccc2c(C)c1C(=O)c1ccc(F)cc1,11.7% (inactive)
24,NC(=S)N/N=C/c1coc2cc(Cl)ccc2c1=O,5.33% (inactive)
25,Cc1cccc2cc(CN(Cc3ccc4c(c3)OCO4)Cc3nnnn3C3CCCC3)c(=O)[nH]c12,42.4% (inactive)
26,CC[N+](C)(CC[N+](C)(C)C)Cc1cc2ccccc2o1 (centres undefined),-3.15% (inactive)
27,CCn1c(C)nnc1SCC(=O)Nc1ccc(Br)cc1,-1.86% (inactive)
28,CCCNC(=O)C1COc2ccccc2O1 (centres undefined),-4.2% (inactive)
29,COC(=O)c1sccc1NC(=O)CCC1CCCC1,11.9% (inactive)
